What all share (test): NCI-60 one-dose screen, 48 h (100 = growth as untreated, 0 = no growth, -100 = all killed)
What all share (conditions): 10 µM unless noted

The test system of experiment [1] is NCI-H23 lung.
In experiment [2] the test system is NCI-H226 lung.
Experiment [3] deals with NCI-H322M lung.
Experiment [4] relates to NCI-H460 lung.
Experiment [5] concerns HOP-92 NSCLC.
Experiment [6] deals with NCI-H522 lung.
The test system of experiment [7] is A549/ATCC NSCLC.
Experiment [8] relates to 786-0 renal.
The subject of experiment [9] is COLO 205 colon.
Experiment [10] relates to DU-145 prostate.
Experiment [11] relates to K-562 leukemia.
Experiment [12] concerns MALME-3M melanoma.
The test system of experiment [13] is MDA-MB-231 breast.
Experiment [14] has as its system RXF 393 renal.
For experiment [15], the system named is SF-268 CNS.
The test system of experiment [16] is SF-295 CNS.
In experiment [17] the test system is SF-539 CNS.
Experiment [18] relates to UACC-257 melanoma.
Experiment [19] concerns M14 melanoma.
The subject of experiment [20] is HOP-62 NSCLC.

Compounds without any hit were thinned out: in the full panel of roughly 83,000, 20% have a hit.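 Growth was measured after 48 h exposure to one concentration of compound in 96-well plates. Values under 10 count as active.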 Values without a mark were called inactive. Activity calls are given as the source filed them.

Take `CCCc1cc(=O)oc2c3c(c4c(c12)OC(C)(C)CC4)OC(C)[C@H](C)[C@@H]3O` (some centres not stated): the growth in experiment [1] was 81.4%; in experiment [2], 81.1%; in [3], 106%; in experiment [4], 85.7%; in experiment [5], -1.36% (active); in experiment [6], 57.7%. In addition, the growth is 72% in experiment [7]; 86.4% in experiment [8]; 96.1% in [9]; 104% in experiment [10]; 71.2% in [11]; 139% in experiment [12]. The growth is 79.9% in [13]; 77.5% in experiment [14]; 94.4% in experiment [15]; 44.5% in experiment [16]; 108% in experiment [17]; 104% in [18]. Besides, in [19], the growth is 102%.

As for `CCCN(CCC)C(=O)c1ccc(C)cc1`, the growth is 99.3% in [1]; 81.2% in experiment [2]; 111% in [3]; 80% in [20]; 66.3% in [5]; 82.3% in [6]. The growth in experiment [7] was 93.2%; in experiment [8] it was 98%; in [10], 109%; in [11], 109%; in experiment [12] it was 100%; in experiment [13], 108%. In addition, the growth in [14] was 113%; in [15] it was 100%; in experiment [16], 91.9%; in experiment [17], 101%; in experiment [18] it was 91.3%; in experiment [19], 95.2%.

Take `CCOc1cc(F)c([N+](=O)[O-])cc1[N+](=O)[O-]`: the growth in experiment [1] is 38.9%; in experiment [2], 95.3%; in [3] it was 103%; in experiment [20], 93.8%; in [5], 72.1%; in experiment [6] it was -55.7% (active). For the same compound, the growth in experiment [7] is 90.9%; in experiment [8], 59.9%; in experiment [9] it was -48.4% (active); in experiment [11] it was 0.671% (active); in experiment [12], -19.2% (active); in experiment [13], 37.9%. Moreover, the growth is 12.4% in [14]; 77.6% in [15]; 96.9% in experiment [16]; 56.5% in [18]; 30.5% in experiment [19].

Consider `Oc1c(Cl)cc(Cl)cc1C=NCC1CCC(CN=Cc2cc(Cl)cc(Cl)c2O)CC1` (configuration not stated), for which the growth in experiment [1] was 102%; in experiment [2], 97%; in [3], 75.5%; in experiment [20], 95.1%; in experiment [5], 76.6%; in [6], 91.6%. The growth is 106% in experiment [7]; 96.7% in [8]; 112% in [9]; 104% in experiment [10]; 66.8% in experiment [11]; 89.6% in experiment [12]. Further, the growth in experiment [14] is 90.9%; in experiment [15], 70.9%; in [16] it was 98%; in experiment [17], 89.3%; in experiment [18], 111%; in [19], 90.4%.

Turning to `CN(C)c1ccc(/C=C/c2sc3ccc4ccccc4c3[n+]2C)cc1`, the growth in experiment [1] is -25.9% (active); in experiment [2], -29.4% (active); in experiment [3], -10.5% (active); in experiment [20], -73.3% (active); in experiment [7], -14% (active); in experiment [8], -90.8% (active). Further, the growth in experiment [9] was -85.8% (active); in experiment [10], -40% (active); in experiment [11], 0.148% (active); in experiment [12], -48.8% (active); in experiment [13], -61.5% (active); in experiment [14] it was -95.1% (active). Further, the growth in [15] is -65.1% (active); in experiment [16], -35.4% (active); in experiment [17] it was -54.6% (active); in experiment [18], -48.7% (active); in experiment [19], -76.5% (active).

Turning to `CCOc1ccc(C(CN2CCOCC2)C(C)=O)cc1OC` (configuration not stated), the growth in experiment [1] is 98.9%; in [2] it was 98.9%; in experiment [3] it was 117%; in [20], 104%; in experiment [5], 102%; in experiment [6], -51.6% (active). For the same compound, the growth is 101% in experiment [7]; 63.7% in experiment [8]; 58% in experiment [9]; 45.5% in experiment [11]; 84% in experiment [12]; 94.6% in [13]. The growth in [14] is 85.8%; in experiment [15] it was 105%; in experiment [16], 102%; in [17], 89.6%; in experiment [18] it was 90%; in experiment [19], 93.8%.

Turning to `COc1c(C)c2c(c(O)c1C/C=C(\C)CCC(=O)O)C(=O)OC2`, the growth in experiment [1] was 33.9%; in experiment [2], 58.8%; in [3] it was 38.3%; in experiment [4], 9.24% (active); in [5], 73.9%; in experiment [6], 19.4%. For the same compound, the growth in experiment [7] is 11.6%; in experiment [8], 21.3%; in experiment [9] it was 39.3%; in experiment [10], 50.8%; in [11], 20.2%; in experiment [12], 38.8%. In addition, the growth in experiment [13] is 57%; in experiment [14], 50.7%; in experiment [15] it was 34.8%; in experiment [16], 16.8%; in [17], 40.7%; in experiment [18] it was 13.2%. Moreover, the growth in experiment [19] is 20.4%.

For the compound `CC[n+]1ccc(Nc2ccc(NC(=O)c3ccc(Nc4cc[n+](CC)c5ccc([N+](=O)[O-])cc45)cc3)cc2)cc1`, the growth in experiment [1] was 81.8%; in experiment [2], 92.8%; in [3], 96.8%; in experiment [20] it was 92.8%; in experiment [6], 65.7%; in [7] it was 66.1%. Also, the growth was 101% in experiment [8]; 69.8% in experiment [9]; 91.9% in experiment [10]; 48.2% in [11]; 40% in experiment [12]; 114% in [13]. Also, the growth was 97.9% in experiment [14]; 86.1% in experiment [15]; 59.3% in experiment [16]; 94.5% in [17]; 56.2% in experiment [18]; 83.7% in experiment [19].

With `O=C(/C=C/c1ccccc1)c1ccccc1O`, the growth in [1] is 82.3%; in experiment [2], 91.6%; in experiment [3], 90.2%; in experiment [20], 103%; in experiment [5] it was 74.4%; in [6], 69.6%. For the same compound, the growth is 83.9% in [7]; 79.7% in experiment [8]; 105% in experiment [9]; 51.6% in experiment [11]; 97.2% in experiment [12]; 91.5% in experiment [13]. The growth in experiment [14] was 65.7%; in experiment [15], 85.2%; in experiment [16], 94.8%; in experiment [17] it was 89.9%; in experiment [18], 91.8%; in [19], 92.3%.
